The text below walks through data of PubChem BioAssay (Tox21).

Inconclusive results are not listed. A number with no mark means an inactive call. Activity calls are given as the source filed them. The call rests on the fitted dose curve; in most records, active means well fitted cell-killing curve with a large enough effect in the repeat runs; inconclusive means weak or mixed curves, or effect the other way; inactive means no such curve, though single readings can be large or run the other way.
On the % scale 0 is the no-effect control and ±100 the full control effect.

This assay is described as follows: qHTS assay to identify small molecule antagonists of the glucocorticoid receptor (GR) signaling pathway - cell viability counter screen (AID 720693). Further: nearly all actives have a fitted effect of over 55% in size. To be noted: GR-bla HeLa viability, CellTiter-Glo luminescence, 18 h, with 5 nM dexamethasone present; series mostly up to 58.5 µM; viability change, negative = cytotoxic: at the top concentration. An excerpt: National Center for Advancing Translational Sciences [NCATS]
NIH Chemical Genomics Center [NCGC]
U.S. Environmental Protection Agency [EPA]
National Institutes of Environmental Health Sciences [NIEHS]
National Toxicology Program [NTP]
U.S. Food and Drug Administration [FDA]
The Glucocorticoid receptor (GR) is one of the members of the nuclear receptor family of ligand-dependent transcription factors. GR plays a critical role in carbohydrate, protein and lipid metabolisms and programmed cell death. CellSensor GR-bla HeLa cell line (Invitrogen) contains a beta-lactamase reporter gene under the control of the glucocorticoid response element stably integrated into HeLa cells, a cervical cancer cell line that expresses glucocorticoid receptor. The activation of the reporter gene under culture conditions can be detected by fluorescence intensity. This cell line has been used to screen the Tox21 10K compound library and to identify the compounds that inhibit the GR signaling. The cytotoxicity of the Tox21 compound library against the GR-bla HeLa cell line was tested in parallel by measuring the cell viability using CellTiter-Glo assay in the same wells.
Tox21 Assay Protocol Summary:
The GR-bla HeLa cells were dispensed at 1500 cells/5 ul/well in 1536-well black wall/clear bottom plates using a Multidrop Combi (ThermoFisher Scientific, Waltham, MA) dispenser. After the assay plates were incubated at a 37 C/5% CO2 incubator for 4 hours, 23 nL of compounds dissolved in DMSO, positive controls or DMSO only was transferred to the assay plate by a pintool station (Kalypsys, San Diego, CA), followed by addition of 1 uL of dexamethasone (5 nM, final concentration in the well). The plates were incubated at 37 C for 18 hours. After 1 uL of LiveBLAzerTM B/G FRET substrate was added using a Flying Reagent Dispenser (Aurora Discovery, San Diego, CA), the plates were incubated at room temperature (RT) for 2 hours, and fluorescence intensity was measured by an Envision plate reader (PerkinElmer, Shelton, CT). After measurement of bla assay, 3 ul CellTiter-Glo (Promega, Madison, WI) was added to measure the cytotoxicity and the plates were then incubated at RT for 30 min. The luminescence was measured using a ViewLux (Perkin Elmer) plate reader.
As to `CC/C=C\CCOC(C)=O`, the “viability change, negative = cytotoxic” value is -2.09%.
For the compound `O=C[C@H](O)[C@@H](O)[C@H](O)[C@H](O)CO`, the compound was called inactive.
Take `C1CN(CCOCCN2CCOCC2)CCO1`: the “viability change, negative = cytotoxic” value is 6.55%.
`Cc1ccc(=O)n(-c2ccccc2)c1`: the “viability change, negative = cytotoxic” value was 20.6%.
`COC(=O)c1cc(C(=O)OC)cc(S(=O)(=O)O)c1`: the “viability change, negative = cytotoxic” value is 28.2%.
On to `CCCc1cc(C(N)=S)ccn1`, for which the “viability change, negative = cytotoxic” value was 2.7%.
For the compound `CC(=O)OCC(=O)[C@@]1(O)CC[C@H]2[C@@H]3CCC4=CC(=O)CC[C@]4(C)[C@H]3C(=O)C[C@@]21C`, the “viability change, negative = cytotoxic” value is 7.5%.
In the case of `CCCCC(CC)COC(=O)c1ccccc1O` (stereo not given), the “viability change, negative = cytotoxic” value was 2.05%.
Turning to `CC(C)(O)C#CC(C)(C)O`, the “viability change, negative = cytotoxic” value was -0.0512% [at 78.9 µM].
Still for that read-out and setting: then `CCc1nccnc1CC`, with 7.16% [at 27 µM]; and `C[C@H]1C[C@@H](O)CC(C)(C)C1`, with 1.45%; and `CN(C)CCCNCCCN(C)C`, with 16.1%.
`CCCCCCCCCCCC`: the “viability change, negative = cytotoxic” value was 16.5%.
The same measure, in the same setting: then `C=COCC1CCC(CO)CC1` (stereo not given), with -2.11%.
Take `N[C@H]1CN(c2c(F)cc3c(=O)c(C(=O)O)cn(C4C[C@H]4F)c3c2Cl)CC12CC2` (stereo not given in full): the “viability change, negative = cytotoxic” value is 2.79%.
On the same count and under the same terms, the value for `CCCCCCCCCCCCCCCCC` was 6.81%; that for `CC(C)(CC(=O)O)C(=O)O` was -3.57%; that for `COc1ccc(CCN(C)CCCC(C#N)(c2cc(OC)c(OC)c(OC)c2)C(C)C)cc1OC` (stereo not given) was 12.2%.
With `C/C=C(\C)C#N`, the “viability change, negative = cytotoxic” value is 21.8%.
Consider `NS(=O)(=O)c1cc2c(cc1Cl)NC(C1CC3C=CC1C3)NS2(=O)=O` (stereo not given), for which the “viability change, negative = cytotoxic” value is -0.624%.
Regarding `CC(C)CCCC(C)N` (stereo not given), the “viability change, negative = cytotoxic” value is 26.4%.
For the compound `COC(=O)c1c(Cl)c(Cl)c(C(=O)OC)c(Cl)c1Cl`, the “viability change, negative = cytotoxic” value is 11.6%.
The same measure, in the same setting: the value for `CC[N+](C)(C)c1cccc(O)c1` was -6.36% [at 27 µM].
Still for that read-out and setting: the value for `CCCCCCOC(=O)CCCCC(=O)OCCCCCC` was 9.52%; that for `N=C(N)c1ccccc1` was 6.3%; that for `CN1CCC(=C2c3ccccc3CC(=O)c3sccc32)CC1` was -1.64%.
As for `C[C@](N)(Cc1ccc(O)cc1)C(=O)O`, the “viability change, negative = cytotoxic” value was -1.69%.
As to `Cc1nc2c([nH]1)c(=O)n(C)c(=O)n2Cc1ccco1`, the “viability change, negative = cytotoxic” value is -6.15%.
Regarding `CCCCCCCCCCCCN(CCCCCCCCCCCC)CCCCCCCCCCCC`, the “viability change, negative = cytotoxic” value is 15.8%.
Still for that read-out and setting: then `CCOC(=O)C(=O)OCC`, with -0.599%.
For the compound `C[N+](C)(C)CCCCCC[N+](C)(C)C`, the “viability change, negative = cytotoxic” value is 8.73%.
For the compound `C=CCOCC(CC)(CO)COCC=C`, the “viability change, negative = cytotoxic” value is 14.3%.
`CC(=O)CC(C)C`: the “viability change, negative = cytotoxic” value was -0.403%.
The same measure, in the same setting: then `CN1CCN(c2cc3c(cc2F)c(=O)c(C(=O)O)cn3-c2ccc(F)cc2)CC1`, with 3.85%; and `C=C(C)CS(=O)(=O)O`, with 3.96%; and `O=C(O)CNC(=O)c1ccc([N+](=O)[O-])cc1`, with -0.948%.
On to `CCN(Cc1ccncc1)C(=O)C(CO)c1ccccc1` (stereo not given), for which the “viability change, negative = cytotoxic” value is 2.39%.
On to `Nc1nc2c(ncn2COC(CO)CO)c(=O)[nH]1`, for which the “viability change, negative = cytotoxic” value was 19.1% [at 27 µM].
Regarding `CCn1ccnc1CC1COc2ccccc2O1` (stereo not given), the “viability change, negative = cytotoxic” value was 2.53%.
As to `C=CCS(=O)(=O)O`, the “viability change, negative = cytotoxic” value was -3%.
